Activity calls are given as the source filed them. The calls were made as follows: active = hit-call score of the fitted dose curve at least 0.9, where 1 is the maximum; inactive = score below 0.9.
Read-out: Keratin 19 (KRT19), KRT19 (gene 3880)
Test: LTEA_HepaRG_KRT19: Life Technologies and Expression Analysis (LTEA) Assay for Keratin 19 (KRT19) using HepaRG (AID 2283512)
Conditions: mRNA level, 48 h; actives raise or lower the signal
Description: LTEA_HepaRG is a cell based, multiplexed-readout assay that uses HepaRG, a human liver cell line, with measurements taken at 48 hours after chemical dosing on a 96-well plate.LTEA_HepaRG_KRT19 is one of 102 assay component(s) measured in the LTEA HepaRG cell culture assay. It is a marker of Cell proliferation, survival, death.Data from the assay component LTEA_HepaRG_KRT19 was analyzed into 1 endpoint. This assay endpoint, LTEA_HepaRG_KRT19, was analyzed with bidirectional fitting relative to DMSO as the negative control and baseline of activity. Using a type of inducible reporter, measures of mRNA induction for gain or loss-of-signal activity can be used to understand regulation of transcription factor activity. To generalize the intended target to other relatable targets, this assay endpoint is annotated to the filaments intended target family, where the subfamily is keratin.
A total of 1060 chemcials from the ToxCast library were tested in eight-point concentration-response experiments. Cell culture and cytotoxicity assays were conducted at Thermo Fisher Scientific's Custom Services facility (Madison, WI). A single lot of human HepaRG cells (Thermo Fisher Scientific, Frederick, MD) was used for the cell culture experiments. 96-well format collagen type I coated plates of human HepaRG cells were prepared using established methods. Briefly, cryopreserved HepaRG cells were thawed, plated at a density of approximately 100,000 cells/well in HepaRG Thaw, Plate, and General Purpose media (HPRG770, Thermo Fisher Scientific), and incubated for 48 hours. 0.5% DMSO was selected as vehicle control to balance the requisite need of DMSO in HepaRG cultures to maintain differentiation (for example, baseline metabolism, proportions of hepatocytes vs. cholangiocytes), while enabling further hepatic receptor pathway activation (for example, PXR and CAR) in response to chemical exposure. 48 hours after plating, the culture medium was replaced with HepaRG Serum-Free Incudtion Media. Cells were exposed to each test chemical in duplicate and maintained in CO2 incubators for another 48 hours. Chemical plates were thawed to room temperature and 200x concentrations of treatment groups were prepared. 8-point conentration-reponse curves were made with the highest exposure at 100 uM, followed by half-log dilutions, all in 0.5% DMSO. Each test plate contained variouse controls, induction positive controls (1mM phenobarbital), cytotoxicity positive controls ([…] aflatoxin B1), vehicle controls (0.5% DMSO), and total lysis controls (0.5% DMSO). Cell morphology images were taken using an Essen IncuCyte FLR automated microscope, with six 96-well plates imaged in about 24 minutes. Images were captured and exported and JPEG files. Spent culture media was transfered to black-well plates for the LDH assay, and remaining media was sorted at -80 C for later use. Cells were treated with RLT buffer and frozen until shipped for gene expression analysis. Total RNA was isolated from the cell suspension in 75 uL of Buffer RLT (Qiagen, Germantown, MD 20874) by Quintiles/Expression Analysis (Durham, NC) using a custom isolation procedure. Total RNA from each plate well was transferred to a preamplification plate. Fluidigm's 96.96 Dynamic ArrayTM (Fluidigm, Amsterdam, the Netherlands) technology was used for gene expression analyses by quantitative reverse transcription polymerase chain reaction (qRT-PCR, performed by Quintiles/Expression Analysis, Durham, NC)89. Standard TaqManTM Assays (Applied Biosystems/ThermoFisher Scientific, Foster City, CA) were used to assess the expression of 93 genes selected based on their selectivity and sensitivity to important hepatic receptors known to be modulated by environmental chemicals; importance in human hepatocyte functionality; and hepatotoxicity. […]

Row | Compound | outcome | AC50
1 | c1ccc2c(c1)oc1ccccc12 | inactive | –
2 | CC(C)(O)c1cnn2c(-c3ccc(F)c(-c4c(F)cccc4C#N)c3)cnc2n1 | inactive | –
3 | O=C1CCCO1 | inactive | –
4 | CCCCCCCCCCCCCN1CC(C)OC(C)C1 (stereo not given) | inactive | –
5 | CC(C)N(Cc1ccccc1)C(=O)C(C)(C)C | inactive | –
6 | O=C(Oc1ccc(Br)cc1)N1CCN2CCC1CC2 | inactive | –
7 | CCC12COCN1COC2 | inactive | –
8 | CCNS(=O)(=O)C(F)(F)C(F)(F)C(F)(F)C(F)(F)C(F)(F)C(F)(F)C(F)(F)C(F)(F)F | – | 48.2 µM (active)
9 | Cc1cccc(N)c1N | – | 21.3 µM (active)
10 | Nc1ccc(N=Nc2ccccc2)cc1 | – | 50 µM (active)
11 | CCCCCOC(=O)c1ccccc1C(=O)OCCCCC | inactive | –
12 | OCCOCCO | inactive | –
13 | [As]#[In] | inactive | –
14 | Nc1cc(Cl)cc(C(=O)O)c1Cl | inactive | –
15 | CC(C)(OOC(C)(C)c1ccccc1)c1ccccc1 | inactive | –
16 | OCCCBr | inactive | –
17 | COC(=O)Nc1nc2ccccc2[nH]1 | – | 7.44 µM (active)
18 | Cc1ccc(N=C=O)cc1N=C=O | – | 23.9 µM (active)
19 | COc1cc(C=O)cc2c1[C@H](COC(N)=O)[C@]1(OC(C)=O)ON2C[C@H]2[C@@H]1N2C(C)=O | – | 1.49 µM (active)
20 | CN(C)c1ccc(C(=O)c2ccc(N(C)C)cc2)cc1 | – | 13.5 µM (active)

Row | Compound | outcome | AC50
21 | CCCCC(CC)COC(=O)c1ccc(C(=O)OCC(CC)CCCC)c(C(=O)OCC(CC)CCCC)c1 (stereo not given) | inactive | –
22 | Clc1ccc(C(c2ccc(Cl)cc2)C(Cl)Cl)cc1 | inactive | –
23 | [O-][Cl+]O | inactive | –
24 | N#CC(Br)Br | inactive | –
25 | Clc1ccc(Cl)c(Cl)c1 | inactive | –
26 | CN(C)C(=O)Nc1ccc(Cl)cc1 | inactive | –
27 | Cn1cc(-c2ccccc2)c(=O)c(-c2cccc(C(F)(F)F)c2)c1 | inactive | –
28 | [Cl-].[Cl-].[Hg+2] | – | 29.3 µM (active)
29 | Cc1ccc([N+](=O)[O-])cc1 | inactive | –
30 | Clc1ccccc1Cl | inactive | –
31 | Nc1ccc(Cl)cc1N | – | 33.5 µM (active)
32 | Brc1ccc(Oc2ccccc2)cc1 | inactive | –
33 | C=CCc1ccc2c(c1)OCO2 | inactive | –
34 | CCC(C)c1ccc(O)cc1 (stereo not given) | inactive | –
35 | O=C(N[C@H](c1ccccc1)[C@@H]1CN2CCC1CC2)c1c(Cl)ccc(C(F)(F)F)c1Cl | – | 12 µM (active)
36 | O=C(O)C1C2CCC(O2)C1C(=O)O (stereo not given) | – | 50 µM (active)
37 | CC(C)COC(=O)c1ccccc1C(=O)OCC(C)C | inactive | –
38 | CC(C)(C)OOC(C)(C)CCC(C)(C)OOC(C)(C)C | inactive | –
39 | CCOc1cccc(C2(N3CCN(c4ccccc4)CC3)CCC(C)CC2)c1 (stereo not given) | inactive | –
40 | ClC1=C(Cl)C2(Cl)C3C(Cl)C=CC3C1(Cl)C2(Cl)Cl (stereo not given) | inactive | –

Source: PubChem BioAssay (EPA / NIEHS)
